Measured values from PubChem BioAssay (NCATS).
“And” between values parts separate entries of the source, which are not always exact repeats. Equal entries are not always repeated. Records with an inconclusive call do not appear. Unmarked numbers belong to inactive results. The source made the active and inactive calls. Unless noted, calls come from the whole dose curve; as a rule, active = well fitted inhibition curve with a large enough effect; inconclusive = small, poorly fitted or top-dose-only effect; inactive = flat fitted curve, though single readings scatter.

Molecular target: Retinoic acid receptor RXR-alpha (Homo sapiens) (UniProt P19793)
Assay: qHTS assay for small molecule antagonists of retinoid X receptor alpha signaling (AID 588546; active = well fitted inhibition curve with a large enough effect in the signal ratio, with a control signal flat, not every such curve was filed as active; the % refers to the signal ratio;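 note: cells stimulated with 9-cis-retinoic acid as agonist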)
Settings: HEK293T RXRa-UAS-bla, beta-lactamase ratio, antagonist mode
Outline: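 Beta-lactamase reporter inhibition, read as CCF4 fluorescence ratio (ex 405, em 460/530 nm) after 2 h at RT. HEK293T UAS-bla cells, 2500/well, were stimulated with 9-cis-RA at 500 or 100 nM final alongside test compound for 18 h at 37 C.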
% is set by controls: 0 for no effect and ±100 for the full control effect.

Sequence of Retinoic acid receptor RXR-alpha (Homo sapiens) (P19793 whole entry, looked up): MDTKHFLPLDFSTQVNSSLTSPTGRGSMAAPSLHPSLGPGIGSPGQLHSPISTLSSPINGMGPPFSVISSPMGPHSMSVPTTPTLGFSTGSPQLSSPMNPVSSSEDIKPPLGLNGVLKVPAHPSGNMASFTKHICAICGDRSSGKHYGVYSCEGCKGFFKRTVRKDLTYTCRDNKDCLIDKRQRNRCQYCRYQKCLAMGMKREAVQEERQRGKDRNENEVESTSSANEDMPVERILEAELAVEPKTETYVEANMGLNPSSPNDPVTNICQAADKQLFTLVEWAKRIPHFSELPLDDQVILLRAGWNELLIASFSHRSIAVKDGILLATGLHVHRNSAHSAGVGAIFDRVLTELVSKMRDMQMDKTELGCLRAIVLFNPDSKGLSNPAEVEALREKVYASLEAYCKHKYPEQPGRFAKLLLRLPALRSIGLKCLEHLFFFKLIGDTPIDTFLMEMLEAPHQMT

Structure (SMILES) | max response
CCCN(CCC)C(=O)SCC | 13.3% and -9.15%
COc1ccc2nc(N)sc2c1 | 1.97% and 2.53%
ClCCCl | -2.31% and -1.04% and -10.6%
CCC(O)OC(O)CC (configuration not stated) | -3.68% and -1.43%
C=Cc1ccccc1Cl | -6.96%
c1ccc2c(c1)c1cccc3ccc4cccc2c4c31 | -6.5% and -1.07%
Cc1cccc([N+](=O)[O-])c1C | -8.9% and -18.4%
CCCCCCCCO | 1.87% and 1.57% and -7.12%
CC(C)=CCCC(C)CCO (configuration not stated) | -7.24% and 2.51%
O=[N+]([O-])c1cccc(Cl)c1Cl | 13.3% and -13.6%
CCO[Si](CCCN)(OCC)OCC | 16.1% and 0.599%
Clc1cc(Cl)c(Cl)cc1Cl | 6.25% and -33.5%
CCO | -6.86%
Clc1cc(Cl)c(Cl)c(Cl)c1Cl | -0.48% and -22.2%
CCCCC(CC)CN (configuration not stated) | 27.8% and 7.94%
O=NO | 16.8% and -9.55%
c1ccc2c(c1)[nH]c1ccccc12 | 0.549% and -19.1%
OCCNCCO | -2.15% and -2.6%
Nc1ccc(Cl)cc1Cl | -0.389% and -0.876%
CCC(C)c1ccccc1O (configuration not stated) | 0.496% and -0.838% and 1.78%
CC1=CC(C)(C)Nc2ccccc21 | 7.64% and -0.906%
CN(C)C=O | 8.45% and -9.56%
Cc1ccc(N)c([N+](=O)[O-])c1 | -0.0872% and -10.2%
CCCCOCCO | 8.5% and -5.75% and -0.568%
CC(=O)OC/C=C(\C)CCC=C(C)C | 5.08% and 4.69%

Molecular target: Thyroid hormone receptor beta (Homo sapiens) (UniProt P10828)
Assay: qHTS assay for small molecule antagonists of thyroid hormone receptor beta signaling (AID 588547; active = well fitted inhibition curve with a large enough effect in the signal ratio, with a control signal flat, not every such curve was filed as active; the % refers to the signal ratio;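 note: cells stimulated with 0.4 nM T3 agonist during compound exposure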)
Settings: TR-UAS-bla HEK293, beta-lactamase ratio, antagonist mode, 18 h
Outline: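 TR-UAS-bla GripTite HEK293 cells in 2% charcoal/dextran FBS medium were preincubated 4 h at 37 C, given compound (0.59 nM to 92 uM) plus 0.4 nM T3 (final) for 18 h, then CCF4 for 2 h at RT; Hill fit gave IC50.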

Sequence of Thyroid hormone receptor beta (Homo sapiens) (P10828 whole entry, looked up): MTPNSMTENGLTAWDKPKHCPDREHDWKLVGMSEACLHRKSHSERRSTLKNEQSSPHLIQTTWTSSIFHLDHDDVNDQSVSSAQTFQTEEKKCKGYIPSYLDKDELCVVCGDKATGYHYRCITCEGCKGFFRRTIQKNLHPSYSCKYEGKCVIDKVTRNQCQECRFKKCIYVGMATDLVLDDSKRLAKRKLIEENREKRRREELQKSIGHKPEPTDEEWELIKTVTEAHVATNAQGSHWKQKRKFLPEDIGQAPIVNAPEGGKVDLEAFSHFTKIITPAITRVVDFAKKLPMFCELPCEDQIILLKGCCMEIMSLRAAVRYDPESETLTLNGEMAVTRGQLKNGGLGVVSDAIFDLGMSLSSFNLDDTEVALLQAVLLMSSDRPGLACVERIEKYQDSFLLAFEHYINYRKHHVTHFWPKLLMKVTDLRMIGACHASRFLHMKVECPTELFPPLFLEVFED

Structure (SMILES) | activity change % (negative = inhibition)
CCCN(CCC)C(=O)SCC | 0.19% and 8.86%
COc1ccc2nc(N)sc2c1 | -0.575% and 14.1%
ClCCCl | 4.14% and 2.63% and 8.67%
CCC(O)OC(O)CC (configuration not stated) | -5.47% [middle of 4 runs]
C=Cc1ccccc1Cl | 9.88%
c1ccc2c(c1)c1cccc3ccc4cccc2c4c31 | 6.13% and -3.87%
Cc1cccc([N+](=O)[O-])c1C | -0.0299% and -1.89%
CCCCCCCCO | -10.6% and 5.6% and -2.56%
CC(C)=CCCC(C)CCO (configuration not stated) | -8.9% and -1.71%
Clc1cc(Cl)c(Cl)cc1Cl | 5.68% and 7.52%
CCO | -1.42%
Clc1cc(Cl)c(Cl)c(Cl)c1Cl | 4.53% and 17.6%
CCCCC(CC)CN (configuration not stated) | 20% and -6.26%
O=NO | -1.68% and 1.18%
c1ccc2c(c1)[nH]c1ccccc12 | 1.02% and -10.3%
Nc1ccc(Cl)cc1Cl | -5.09% and -14.9%
CCC(C)c1ccccc1O (configuration not stated) | -2.64% and 0.537%
CC1=CC(C)(C)Nc2ccccc21 | -25%
CN(C)C=O | -4.62% and -13.9% and 12%
Cc1ccc(N)c([N+](=O)[O-])c1 | -3.23%
CCCCOCCO | -4.64% and -15.2%
CC(=O)OC/C=C(\C)CCC=C(C)C | 10.6%

Molecular target: Voltage-gated inwardly rectifying potassium channel KCNH2 (Homo sapiens) (UniProt Q12809)
Assay: qHTS Assay for Small Molecule Inhibitors of the Human hERG Channel Activity (AID 588834);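 note: top concentration of the series differs between compounds; lower thallium flux fluorescence means stronger hERG block; nearly all actives have a fitted effect of over 50% in size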
Settings: U2OS BacMam hERG, FluxOR thallium flux fluorescence; series mostly up to 92.2 µM; activity change, negative = inhibition: at the top concentration
Outline: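 Concentration-response qHTS measuring drop in thallium-sensitive dye signal. U2OS cells carrying BacMam hERG; compound exposure ~10 min, then stimulation buffer and 2 min read at 1 sec intervals.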

Sequence of Voltage-gated inwardly rectifying potassium channel KCNH2 (Homo sapiens) (Q12809 whole entry, looked up): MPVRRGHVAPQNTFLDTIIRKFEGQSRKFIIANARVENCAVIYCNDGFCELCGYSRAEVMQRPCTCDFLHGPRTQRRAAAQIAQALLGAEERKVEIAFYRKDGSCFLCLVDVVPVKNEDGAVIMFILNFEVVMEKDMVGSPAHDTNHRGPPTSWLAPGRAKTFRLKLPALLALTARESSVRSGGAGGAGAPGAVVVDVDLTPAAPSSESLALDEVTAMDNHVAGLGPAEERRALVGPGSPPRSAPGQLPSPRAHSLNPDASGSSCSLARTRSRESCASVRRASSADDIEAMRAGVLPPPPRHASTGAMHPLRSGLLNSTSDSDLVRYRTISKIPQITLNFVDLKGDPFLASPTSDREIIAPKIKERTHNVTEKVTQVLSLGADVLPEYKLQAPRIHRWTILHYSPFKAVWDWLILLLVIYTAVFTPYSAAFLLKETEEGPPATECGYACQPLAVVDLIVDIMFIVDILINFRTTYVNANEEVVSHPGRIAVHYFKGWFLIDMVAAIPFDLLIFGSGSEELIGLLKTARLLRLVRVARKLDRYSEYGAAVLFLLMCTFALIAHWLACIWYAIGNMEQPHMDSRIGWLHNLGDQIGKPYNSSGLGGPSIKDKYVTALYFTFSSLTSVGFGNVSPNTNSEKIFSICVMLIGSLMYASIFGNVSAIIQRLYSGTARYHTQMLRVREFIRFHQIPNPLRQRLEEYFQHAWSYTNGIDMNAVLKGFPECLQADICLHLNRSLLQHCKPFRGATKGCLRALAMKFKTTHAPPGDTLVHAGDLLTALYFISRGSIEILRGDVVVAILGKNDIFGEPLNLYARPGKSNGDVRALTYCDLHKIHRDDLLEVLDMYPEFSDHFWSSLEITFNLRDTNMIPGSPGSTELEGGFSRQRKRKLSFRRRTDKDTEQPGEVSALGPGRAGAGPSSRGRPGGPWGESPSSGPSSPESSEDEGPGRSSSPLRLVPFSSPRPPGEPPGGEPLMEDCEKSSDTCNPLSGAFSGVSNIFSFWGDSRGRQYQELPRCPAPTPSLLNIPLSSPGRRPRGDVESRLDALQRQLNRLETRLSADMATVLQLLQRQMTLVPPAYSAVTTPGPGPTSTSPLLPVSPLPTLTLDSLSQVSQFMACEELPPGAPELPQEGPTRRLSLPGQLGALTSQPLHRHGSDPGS

Structure (SMILES) | activity change, negative = inhibition | Potency
CCCN(CCC)C(=O)SCC | 2.95% | 
COc1ccc2nc(N)sc2c1 | 6.45% | 
ClCCCl | 0.793% | 
CCC(O)OC(O)CC (configuration not stated) |  | inactive
C=Cc1ccccc1Cl | 1.75% | 
c1ccc2c(c1)c1cccc3ccc4cccc2c4c31 | 2.48% | 
Cc1cccc([N+](=O)[O-])c1C | 1.49% | 
CCCCCCCCO | 13.1% | 
CC(C)=CCCC(C)CCO (configuration not stated) | 4.73% | 
CCO[Si](CCCN)(OCC)OCC | -17.9% | 
Clc1cc(Cl)c(Cl)cc1Cl | -11.4% | 
CCO | 4.42% | 
C=CC(=O)OCCOCCOCCOCCOC(=O)C=C |  | inactive
Clc1cc(Cl)c(Cl)c(Cl)c1Cl | -4.69% | 
CCCCC(CC)CN (configuration not stated) |  | inactive
O=NO |  | inactive
c1ccc2c(c1)[nH]c1ccccc12 | -2.86% | 
OCCNCCO | -3.2% | 
Nc1ccc(Cl)cc1Cl | 0.969% | 
CCC(C)c1ccccc1O (configuration not stated) |  | inactive
CC1=CC(C)(C)Nc2ccccc21 |  | inactive
CN(C)C=O |  | inactive
Cc1ccc(N)c([N+](=O)[O-])c1 | 4.93% | 
CCCCOCCO |  | inactive
CC(=O)OC/C=C(\C)CCC=C(C)C | -0.0246% | 
